The structures appear in SMILES notation. Records with an inconclusive call do not appear. A call without a number means that no potency is given here. Active and inactive are the calls of the source. Calls come from the whole dose curve; as a rule, active = well fitted inhibition curve with a large enough effect; inconclusive = small, poorly fitted or top-dose-only effect, or effect the other way; inactive = flat fitted curve, though single readings scatter.
Potency is the fitted concentration of half-maximal effect.

D(1A) dopamine receptor (Homo sapiens), sequence (P21728 whole entry, looked up): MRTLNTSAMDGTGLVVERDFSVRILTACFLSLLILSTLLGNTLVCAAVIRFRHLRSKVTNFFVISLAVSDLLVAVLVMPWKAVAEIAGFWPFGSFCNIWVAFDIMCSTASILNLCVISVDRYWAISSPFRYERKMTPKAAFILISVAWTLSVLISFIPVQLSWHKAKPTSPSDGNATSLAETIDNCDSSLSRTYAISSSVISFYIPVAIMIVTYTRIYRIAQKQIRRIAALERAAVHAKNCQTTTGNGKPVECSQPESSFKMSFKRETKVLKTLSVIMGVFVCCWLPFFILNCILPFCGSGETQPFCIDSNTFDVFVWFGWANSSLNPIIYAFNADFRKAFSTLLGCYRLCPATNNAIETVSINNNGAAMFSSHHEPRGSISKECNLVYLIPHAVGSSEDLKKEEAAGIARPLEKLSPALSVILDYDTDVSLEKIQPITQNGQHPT

The experiment addresses D(1A) dopamine receptor (Homo sapiens) (UniProt P21728). In words: HTS Assay for Allosteric Agonists of the Human D1 Dopamine Receptor: Primary Screen for Antagonists (AID 488983).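 Note: calcium flux response to an EC80 dopamine challenge measured with no-wash dye; nearly all actives have a fitted effect of over 65% in size.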 The settings on record: D1 receptor cell assay, antagonist mode, qHTS titration; series mostly up to 41.8 µM. In short, it runs like this: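 In this primary screen, compounds are applied to calcium-dye-loaded HEK293 T-REx cells with force-coupled D1 expression induced overnight at 30 C. An EC80 of dopamine follows the 180 s compound phase, and calcium is monitored for a further 180 s.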
For orientation: In qHTS, concentration-response curves come from the screen itself.
As for `O=C(O)CCC(=O)N1CCCC1C(=O)O` (configuration not stated), the Potency result was “inactive”.
Consider `C=C(C)C1CC=C(C(=O)O)CC1` (configuration not stated), for which the Potency entry is “inactive”.
With `NCC(O)C1CCCCCCC1` (configuration not stated), the Potency result was “inactive”.
As to `NC(=O)CNCCC(c1ccccc1)c1ccccc1`, the Potency result was “inactive”.
Consider `COc1ccccc1N1CCN(CCCNc2c(C)c(=O)n(C)c(=O)n2C)CC1`, for which the Potency result is “inactive”.
For the compound `C[C@@]1(C2CCCC2)Cc2cc(OCC(=O)O)c(Cl)c(Cl)c2C1=O`, the Potency result is “inactive”.
On to `N[C@@H](CS(=O)O)C(=O)O`, for which the Potency result is “inactive”.
Regarding `COC(=O)C(C)(N)Cc1ccc(O)cc1` (configuration not stated), the Potency entry was “inactive”.
In the case of `O=C(O)/C(=C/c1c(C(=O)O)[nH]c2cc(Cl)cc(Cl)c12)c1ccccc1`, the Potency result was “inactive”.
The value for `Cn1c(=O)[nH]c2ncn(C)c2c1=O` was “inactive”.
Consider `CCCCCCCCCCCCCCCCCCOC[C@H](COP(=O)([O-])OCC[N+](C)(C)C)OC`, for which the Potency result was “inactive”.
Regarding `O=C(O)/C=C/c1ccc(O)c(O)c1`, the Potency entry was “inactive”.
As for `N[C@@H](Cc1ccc(O)c(I)c1)C(=O)O`, the Potency entry was “inactive”.
Consider `NC(=O)c1cc[n+](CC2=C(C(=O)O)N3C(=O)[C@@H](NC(=O)[C@@H](c4ccccc4)S(=O)(=O)[O-])[C@H]3SC2)cc1`, for which the Potency entry was “inactive”.
For the compound `O=[N+]([O-])c1cccc2cn[nH]c12`, the Potency result was “inactive”.
With `c1ccc2nc(C3=NCCN3)ccc2c1`, the Potency entry was “inactive”.
For `COc1ccccc1N1CCN(CCCCNC(=O)c2ccc3ccccc3c2)CC1`, the Potency is 8.91 µM (active).
Consider `O=c1onc2n1-c1cc(Br)ccc1OC2`, for which the Potency entry was “inactive”.
Take `CC(C)NC[C@H](O)COc1ccc(CC(N)=O)cc1`: the Potency result was “inactive”.
As for `NC(N)=NC(N)=Nc1ccccc1`, the Potency entry was “inactive”.
On to `C#CCn1c(=O)c2c(ncn2C)n(C)c1=O`, for which the Potency entry is “inactive”.
Regarding `O=C(OCCN1CCOCC1)C1(c2ccccc2)CCCCC1`, the Potency result was “inactive”.

(Values after PubChem BioAssay (NCATS).)
